Among the data in PubChem BioAssay are composite z-score and z-score values, retold here.

Calls of active or inactive are those of the source. Unless noted, how the calls were made is not given here.

Assay [1] concerns Wnt5a (protein binding on small-molecule microarray). The experiment in a line: small molecules binding Wnt5a protein – biophysical, small-molecule microarray, 635/667 nm fluorescence, primary screen (AID 1142).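 Further: fluorescence read at 667 nm with signal to noise per printed feature.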 The following applies: 635 nm fluorescence, higher = more signal.
Assay [2] in a line: ATP-based viability of Huh7 replicon cells – cell-based, CellTiter-Glo luminescence, basal, 48 h, cytotoxicity control for HCV replication inhibitor project, primary screen (AID 1143).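 Further: Huh7 hepatoma cells carrying a hepatitis C replication reporter with no stimulus; test concentration not given here.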 The following applies: higher = more signal, called active from +8 up or from −8 down. (In general: A replicon is a self-replicating genome or part of one, used to study replication in cells.)
Assay [3] can be described thus: Pseudomonas biofilm growth suppression – PAO1 strain, BacTiter-Glo luminescence, LB-PBS, primary screen (AID 1144). The following applies: P. aeruginosa PAO1 biofilm, 12 h, higher = more signal.
Assay [4] in a line: basal CRE-LacZ reporter activity in PC12 – cell-based, unstimulated, primary screen (AID 1145). The following applies: no forskolin, luminescence, 4.5 h, higher = more signal, called active from +8 up or from −8 down.
Assay [5] can be described thus: forskolin-driven CRE-LacZ activity in PC12 – cell-based, CRE-LacZ reporter, forskolin-stimulated, primary screen (AID 1146).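 Further: PC12 cells with 6xCRE LacZ reporter stimulated by forskolin 10 µM; beta-galactosidase reporter signal reflecting CREB driven transcription.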 The following applies: luminescence, 4.5 h, higher = more signal, called active from +8 up or from −8 down.
For assay [6], the target named is Streptavidin (Streptomyces avidinii) (UniProt P22629). Description: compounds binding control protein streptavidin – biophysical, small-molecule microarray, 635/667 nm fluorescence, artefact control for SMM compound annotation, primary screen (AID 1147).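 Further: signal reflects streptavidin binding to arrayed compounds as a control protein.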 Particulars: higher = more signal.
Streptavidin (Streptomyces avidinii), sequence (P22629 whole entry, looked up): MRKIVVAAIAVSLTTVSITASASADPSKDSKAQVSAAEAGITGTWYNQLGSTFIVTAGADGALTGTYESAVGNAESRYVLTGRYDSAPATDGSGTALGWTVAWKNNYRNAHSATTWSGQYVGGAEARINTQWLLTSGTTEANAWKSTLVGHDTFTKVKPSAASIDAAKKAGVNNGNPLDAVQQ
Assay [7] is described as follows: probe aInhba binding on compound microarray – biochemical, small-molecule microarray, 635/667 nm fluorescence, primary screen (AID 1148).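 Further: score merges 667nm spot fluorescence with signal-to-noise for antibody binding to printed compounds.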 Particulars: higher = more signal.
Assay [8] concerns the target Torsin-1A (Homo sapiens) (UniProt O14656). Description: TOR1A wild-type binding on microarray – cell lysate, small-molecule microarray, lysate, 635/667 nm, primary screen (AID 1149). Particulars: COS7 hTOR1A-WT lysate, 635 nm fluorescence, higher = more signal.
For assay [9] the target is unchanged. The experiment in a line: torsin A mutant lysate binding on microarrays – cell lysate, small-molecule microarray, COS7 lysate, 635/667 nm fluorescence, primary screen (AID 1150).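 Further: score pools 667 nm emission and signal to noise measuring lysate protein binding.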 Particulars: COS7 hTOR1A mutant lysate, 635 nm fluorescence, higher = more signal.
The test system of assay [10] is Sonic hedgehog protein (Shh). Description: Sonic hedgehog microarray binding compounds – biochemical, small-molecule microarray, 635/667 nm fluorescence, primary screen (AID 1151).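 Further: Shh protein binding to compounds spotted on small-molecule microarray slides; score combines spot fluorescence intensity with signal-to-noise across triplicate slides.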 Particulars: 635 nm fluorescence, higher = more signal.
A short description of assay [11]: optical density shifts of acrAB sulA E. coli – strain DRC41, OD650, 48 h, E. coli filamentation inducer project, primary screen (AID 1152).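 Further: E. coli MC1000 strain DRC41 lacking acrAB efflux pump and sulA.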 Particulars: higher = more signal, called active from +8 up or from −8 down.
A short description of assay [12]: probe aLefty1 binding on compound microarray – biochemical, small-molecule microarray, 635/667 nm fluorescence, primary screen (AID 1153).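 Further: score merges spot fluorescence with signal-to-noise ratio from the scanned slide images.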 Particulars: higher = more signal.
A short description of assay [13]: plasmodial surface anion channel blockers, osmotic lysis – cell-based, P. falciparum Indochina, OD700, 1 h, primary screen (AID 1154). The following applies: P. falciparum Indochina infected RBC osmotic lysis, higher = more signal, called active from +8 up or from −8 down.
A short description of assay [14]: plasmodial surface anion channel blockers, osmotic lysis – cell-based, P. falciparum Indochina, OD700, 2 h, primary screen (AID 1155).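 Further: lysis reports solute entry through the parasite surface anion channel PSAC.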 The following applies: P. falciparum Indochina infected erythrocytes, higher = more signal, called active from +8 up or from −8 down.
Assay [15] can be described thus: changes in parasitized red cell lysis, either direction – P. falciparum Indochina, OD700, 3 h, PSAC antagonist project, primary screen (AID 1156). The following applies: P. falciparum-infected erythrocytes, osmotic lysis, higher = more signal, called active from +8 up or from −8 down.
Assay [16] in a line: plasmodial surface anion channel blockers, osmotic lysis – cell-based, P. falciparum Indochina, OD700, 18 h, primary screen (AID 1157). Particulars: P. falciparum Indochina infected erythrocytes, osmotic lysis OD700, 18 h; higher = more signal, called active from +8 up or from −8 down.
Assay [17] can be described thus: S6 kinase pathway phospho-S6 level changes – cell-based, A549, cytoblot, luminescence, serum-stimulated, primary screen (AID 1158).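 Further: serum-stimulated A549 lung adenocarcinoma cells; signal is phosphorylated S6 detected by cytoblot immunostaining with HRP secondary.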 The following applies: 5 h, higher = more signal.
For assay [18], the target named is NADPH oxidase 2 (Homo sapiens) (UniProt P04839). The experiment in a line: compounds shifting NOX2 Amplex Red fluorescence – cell-based, HEK293-NOX2, PMA-stimulated, NOX inhibitor project, primary screen (AID 1159). Further: test concentration not given here. The following applies: 45 min, higher = more signal, called active from +8 up or from −8 down.
NADPH oxidase 2 (Homo sapiens), sequence (P04839 whole entry, looked up): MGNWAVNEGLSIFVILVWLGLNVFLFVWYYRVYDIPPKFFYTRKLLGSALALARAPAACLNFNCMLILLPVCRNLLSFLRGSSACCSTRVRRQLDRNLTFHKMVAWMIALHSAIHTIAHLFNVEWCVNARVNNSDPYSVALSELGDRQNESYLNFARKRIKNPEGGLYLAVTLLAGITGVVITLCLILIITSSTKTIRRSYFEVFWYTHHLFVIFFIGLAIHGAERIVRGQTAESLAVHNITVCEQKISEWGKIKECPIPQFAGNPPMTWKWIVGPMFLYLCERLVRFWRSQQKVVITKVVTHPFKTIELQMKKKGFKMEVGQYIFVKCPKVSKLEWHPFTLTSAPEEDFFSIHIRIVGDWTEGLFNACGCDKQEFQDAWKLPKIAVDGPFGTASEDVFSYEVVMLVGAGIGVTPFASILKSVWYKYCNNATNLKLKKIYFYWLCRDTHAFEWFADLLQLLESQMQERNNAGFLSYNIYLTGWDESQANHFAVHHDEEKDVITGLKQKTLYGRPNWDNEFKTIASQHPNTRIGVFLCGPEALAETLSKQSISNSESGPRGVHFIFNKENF
In assay [19] the target is NADPH oxidase 4 (Homo sapiens) (UniProt Q9NPH5). Description: compounds shifting NOX4 Amplex Red fluorescence – cell-based, HEK293-NOX4, tetracycline-induced, NOX inhibitor project, primary screen (AID 1160). Particulars: HEK293-NOX4, Amplex Red H2O2 fluorescence, 45 min; higher = more signal, called active from +8 up or from −8 down.
NADPH oxidase 4 (Homo sapiens), sequence (Q9NPH5 whole entry, looked up): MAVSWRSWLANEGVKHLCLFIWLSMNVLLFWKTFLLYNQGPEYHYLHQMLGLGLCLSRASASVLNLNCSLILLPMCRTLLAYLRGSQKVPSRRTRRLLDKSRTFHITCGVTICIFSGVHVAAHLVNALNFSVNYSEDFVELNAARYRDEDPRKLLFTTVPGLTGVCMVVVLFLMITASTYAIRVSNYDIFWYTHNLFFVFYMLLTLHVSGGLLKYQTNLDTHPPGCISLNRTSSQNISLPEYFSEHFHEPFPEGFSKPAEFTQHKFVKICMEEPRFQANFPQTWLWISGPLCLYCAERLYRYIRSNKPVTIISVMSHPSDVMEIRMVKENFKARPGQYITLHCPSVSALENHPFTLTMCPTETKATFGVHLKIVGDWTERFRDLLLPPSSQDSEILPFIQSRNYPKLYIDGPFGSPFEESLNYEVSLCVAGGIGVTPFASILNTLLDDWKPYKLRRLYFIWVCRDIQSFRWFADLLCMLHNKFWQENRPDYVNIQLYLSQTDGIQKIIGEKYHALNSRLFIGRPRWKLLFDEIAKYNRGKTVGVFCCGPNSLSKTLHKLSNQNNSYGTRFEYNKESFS
In assay [20] the target is NADPH oxidase 5 (Homo sapiens) (UniProt Q96PH1). The experiment in a line: compounds shifting NOX5 Amplex Red fluorescence – cell-based, HEK293-NOX5, NOX inhibitor project, primary screen (AID 1161). The following applies: HEK293-NOX5, ionomycin, 45 min, higher = more signal.
NADPH oxidase 5 (Homo sapiens), sequence (Q96PH1 whole entry, looked up): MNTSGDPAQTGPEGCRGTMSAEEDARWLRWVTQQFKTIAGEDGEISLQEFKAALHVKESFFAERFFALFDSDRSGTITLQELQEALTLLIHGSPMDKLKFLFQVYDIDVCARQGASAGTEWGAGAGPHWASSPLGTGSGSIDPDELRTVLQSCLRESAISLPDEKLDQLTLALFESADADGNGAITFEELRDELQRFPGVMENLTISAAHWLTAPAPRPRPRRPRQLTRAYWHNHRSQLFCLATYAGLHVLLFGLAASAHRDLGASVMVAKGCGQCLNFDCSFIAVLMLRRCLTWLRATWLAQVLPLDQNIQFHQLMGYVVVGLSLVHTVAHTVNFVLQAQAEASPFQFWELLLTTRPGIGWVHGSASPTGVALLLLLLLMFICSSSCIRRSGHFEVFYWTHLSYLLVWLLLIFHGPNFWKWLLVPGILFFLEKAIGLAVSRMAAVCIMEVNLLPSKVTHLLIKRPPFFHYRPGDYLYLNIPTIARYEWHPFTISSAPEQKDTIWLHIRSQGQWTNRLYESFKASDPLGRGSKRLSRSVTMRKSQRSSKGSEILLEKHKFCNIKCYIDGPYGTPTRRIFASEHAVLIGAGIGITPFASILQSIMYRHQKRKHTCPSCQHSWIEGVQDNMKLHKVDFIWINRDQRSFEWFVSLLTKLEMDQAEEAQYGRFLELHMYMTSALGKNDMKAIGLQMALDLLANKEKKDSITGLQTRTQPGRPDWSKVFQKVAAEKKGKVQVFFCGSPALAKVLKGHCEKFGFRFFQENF

Torsin-1A (Homo sapiens), sequence (O14656 whole entry, looked up): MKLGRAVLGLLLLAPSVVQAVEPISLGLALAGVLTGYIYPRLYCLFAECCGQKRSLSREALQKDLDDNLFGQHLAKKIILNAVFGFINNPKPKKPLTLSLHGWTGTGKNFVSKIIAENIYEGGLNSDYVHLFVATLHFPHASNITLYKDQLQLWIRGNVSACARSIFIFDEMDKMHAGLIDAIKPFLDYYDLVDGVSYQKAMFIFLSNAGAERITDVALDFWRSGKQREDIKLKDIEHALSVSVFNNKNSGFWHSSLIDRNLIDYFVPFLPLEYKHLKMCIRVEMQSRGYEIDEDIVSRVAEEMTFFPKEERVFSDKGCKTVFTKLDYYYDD

Regarding `CCOC(=O)[C@H](CC(C)C)NC(=O)CCC1CC(OC(=O)NCc2ccc3c(c2)OCO3)CC2(CCCC(COC(=O)NCCOc3ccccc3)O2)O1` (stereo not given in full), the composite z-score in assay [1] is 0.278; in assay [6], 0.282; in [7], -0.0719; in [8], 0.314; in assay [9], 0.387; in [10], 1.87. Further, the composite z-score in [12] was determined as 0.0882. Moreover, the z-score in assay [2] is -0.705 (inactive); in assay [3] it was -0.393 (inactive); in assay [4], 0.293 (inactive); in [5], 0.179 (inactive); in assay [11], -0.832 (inactive); in assay [13] it was 0.339 (inactive). The z-score in assay [14] is -0.35 (inactive); in assay [15] it was -0.118 (inactive); in [16], -0.193 (inactive); in assay [17] it was 0.128; in assay [18] it was 1.02 (inactive); in assay [19] it was -1.63 (inactive). The z-score in assay [20] was -0.0957.

With `C[C@@H](c1ccccc1)N1C(=O)[C@H]2[C@H]3[C@H](O)[C@H](O)CC(=NOCc4ccccc4)[C@@H]3CC[C@H]2C1=O`, the composite z-score in assay [1] was 0.0765; in assay [6], 0.665; in assay [7] it was -0.0762; in [8], -0.407; in assay [9], -0.325; in [10] it was -0.742. This compound also had a composite z-score in assay [12] of 0.426. The z-score was 0.039 (inactive) in assay [2]; 1.01 (inactive) in [3]; 0.242 (inactive) in assay [4]; -0.166 (inactive) in assay [5]; -1.42 (inactive) in assay [11]; 2.92 (inactive) in [13]. Moreover, the z-score is 0.117 (inactive) in assay [14]; 0.826 (inactive) in assay [15]; 0.479 (inactive) in assay [16]; -0.547 in assay [17]; -0.666 (inactive) in assay [18]; 0.115 (inactive) in assay [19]. Further, the z-score in [20] worked out at 0.12.

On to `COCC#Cc1ccc([C@@H]2N[C@H](C(=O)O)CC[C@H]2C)cc1`, for which the composite z-score in [1] was -0.0223; in assay [6] it was 0.0402; in assay [7], -0.024; in assay [8], 0.24; in [9], 0.0923; in [10] it was 0.742. In addition, the composite z-score in [12] is -0.194. The z-score was -1.23 (inactive) in assay [2]; -1.73 (inactive) in assay [3]; -0.0755 (inactive) in assay [4]; -1.56 (inactive) in assay [5]; -0.0799 (inactive) in assay [11]; -0.398 (inactive) in [13]. The z-score in assay [14] was -0.478 (inactive); in assay [15], -0.571 (inactive); in assay [16], -0.867 (inactive); in assay [17] it was 2.16; in assay [18], -2.01 (inactive); in [19] it was 0.301 (inactive). Also, the z-score in [20] was determined as 0.723.

Take `COC(=O)[C@@H]1CC[C@H](C)[C@@H](c2ccc(Br)cc2)N1C[C@H](O)CN=[N+]=[N-]`: the composite z-score in [1] was -0.106; in [6], 0.127; in [7] it was -0.05; in assay [8], 0.386; in [9] it was 0.827; in assay [10], 0.26. In assay [12], this compound displayed a composite z-score of 0.181. The z-score is -0.999 (inactive) in assay [2]; -1.5 (inactive) in [3]; -0.522 (inactive) in assay [4]; -0.369 (inactive) in assay [5]; -0.972 (inactive) in assay [11]; 1.04 (inactive) in [13]. The z-score in assay [14] is 0.852 (inactive); in assay [15], 0.48 (inactive); in assay [16] it was 0.541 (inactive); in assay [17] it was 0.928; in assay [18], -0.855 (inactive); in assay [19], -1.08 (inactive). The z-score in assay [20] is -0.0951.
